# Where “and” joins values, the source holds several entries; their conditions need not be identical. Equal values may be shown once. The source holds several records for some structures; these can differ, active in one and inactive in another. Calls of active or inactive are those of the source. Rule for the calls: active = hit-call score of the fitted dose curve at least 0.9, where 1 is the maximum; inactive = score below 0.9.
# How the values were obtained:
# [1] = BSK_SAg_PBMCCytotoxicity: PBMC Cytotoxicity Assessment in the BioMAP Diversity Plus: SAg Assay (AID 2283093); conditions: primary human HUVEC with PBMC;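 note: fitted both ways against DMSO so a hit may be loss or gain of signal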;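 for AC50: PBMC superantigen activated with SEB plus TSST-1 one hour after compound addition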
# Procedure, shortened: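 PBMC viability by Alamar Blue reduction, fluorescence read at 546/580 nm after 6 h dye exposure. Cells were dosed 1 h before SEB plus TSST-1 activation (20 ng/mL final each), then held 90 h; endothelial/PBMC human co-culture.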
# [2] = read-out: Interleukin-8 (IL8), CXCL8 (gene 3576); assay: BSK_SAg_IL8: BioMAP Diversity Plus: SAg Assay for Interleukin-8 (IL8) Biomarker Activity (AID 2283094); conditions: primary human HUVEC with PBMC; actives raise or lower the signal
# Procedure, shortened: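 Primary human endothelial cells with PBMC, exposed 24 h; IL-8 determined by ELISA, analysed bidirectionally relative to DMSO.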
# [3] = BSK_SAg_Proliferation: Cell Proliferation Assessment in the BioMAP Diversity Plus: SAg Assay (AID 2283095); conditions: primary human HUVEC with PBMC;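 note: relative cell number as total protein by SRB absorbance in sub-confluent culture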
# Procedure, shortened: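 A human primary co-culture of umbilical vein endothelium and blood mononuclear cells receives compound; relative cell number is quantified at 96 h by SRB staining and 560 nm absorbance, with DMSO-referenced bidirectional curve fitting.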
# [4] = BSK_SAg_SRB: Viability Assessment in the BioMAP Diversity Plus: SAg Assay (AID 2283096); conditions: primary human HUVEC with PBMC;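 note: cells read one day after compound addition; hits may be either gain or loss of signal compared with DMSO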
# Procedure, shortened: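 Compounds were added to a human vascular co-culture of umbilical vein endothelium and PBMC. After 24 h, parallel cultures were fixed with 10% TCA, stained with 0.1% sulforhodamine B and read at 560 nm. Gain or loss of signal was fitted relative to DMSO.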
SMILES,outcome [1],AC50 [2],AC50 [3],outcome [4],outcome [2],outcome [3],AC50 [1],AC50 [4]
Clc1nc(Cl)c(Cl)c(Cl)c1Cl,inactive,14.4 µM (active),23.3 µM (active),inactive,,,,
C1=CCCC=CCCC=CCC1,inactive,,,inactive,inactive,inactive,,
Cc1ccc(O)cc1,inactive,,,inactive,inactive,inactive,,
C[C@](N)(Cc1ccc(O)c(O)c1)C(=O)O,,,23.9 µM (active),inactive,inactive,,10.8 µM (active),
CC(O)CN(CCN(CC(C)O)CC(C)O)CC(C)O (stereo unspecified),inactive,,,inactive,inactive,inactive,,
CCC(C)(C)C(=O)O[C@H]1C[C@@H](C)C=C2C=C[C@H](C)[C@H](CC[C@@H]3C[C@@H](O)CC(=O)O3)[C@H]21,,0.149 µM (active),6.31 µM (active),,,,25.1 µM (active),1.32 µM (active)
O=C1CCCCCN1,inactive,,,inactive,inactive,inactive,,
CC(C)CCCCCCOC(=O)c1ccc(C(=O)OCCCCCCC(C)C)c(C(=O)OCCCCCCC(C)C)c1,inactive,,,inactive,inactive,inactive,,
CNCc1ccc(NC(=O)c2c[nH]c3c2C(=O)CCC3)cc1,inactive,,,inactive,inactive,inactive,,
CCCC(=O)OCC,inactive,,,inactive,inactive,inactive,,
Cn1c(=O)c2c(ncn2C)n(C)c1=O,inactive,,,inactive,inactive,inactive,,
O=C(CCCCCCCCc1cccnc1)N1CCC(C=C(c2ccccc2)c2ccccc2)CC1,,6.46 µM (active),6.21 µM (active),,,,10.3 µM (active),12.7 µM (active)
CNS(=O)(=O)c1cc(C(=O)N2CCC(CCN3C4CCC3CC(n3c(C)nc5ccccc53)C4)(c3cccc(F)c3)CC2)c(Cl)cc1F (stereo unspecified),,20 µM (active),10.4 µM (active),,,,12.6 µM (active),16.7 µM (active)
CC(=O)OC[C@H]1O[C@@](COC(C)=O)(O[C@H]2O[C@H](COC(C)=O)[C@@H](OC(C)=O)[C@H](OC(C)=O)[C@H]2OC(C)=O)[C@@H](OC(C)=O)[C@@H]1OC(C)=O,inactive,,,inactive,inactive,inactive,,
CCCCC(CC)COC(=O)CCCCCCCCC(=O)OCC(CC)CCCC (stereo unspecified),inactive,,,inactive,inactive,inactive,,
CCN(C(=O)c1cc(C)cc(OC[C@H](C)Nc2ccncc2)c1)C(C)C,inactive,,,inactive,inactive,inactive,,
C=CCCCCCCCCC(=O)O,inactive,,,inactive,inactive,inactive,,
CC[C@H]1CC[C@H](NCc2cc3c(cc2OC)[C@H]2C[C@H]2C(=O)N3C)[C@H](c2ccccc2)N1,inactive,,,inactive,inactive,inactive,,
CC(C)CCO,inactive,,,inactive,inactive,inactive,,
O=C1OC(=O)C2C3C=CC(C3)C12 (stereo unspecified),inactive,,,inactive,inactive,inactive,,
CCCN(C1CCN(C(=O)C2CCNCC2)CC1)[C@@H]1CCc2ccc(OC)cc2C1,inactive,,,inactive,inactive,inactive,,
NC(=O)NO,inactive,,,inactive,inactive,inactive,,
Cn1cnc([N+](=O)[O-])c1Sc1ncnc2nc[nH]c12,inactive,12.9 µM (active) and 12.6 µM (active) and 9.23 µM (active),17.3 µM (active) and 7.53 µM (active) and 7.26 µM (active),inactive,,,13.7 µM (active),
COC(=O)CC(=O)OC,inactive,,,inactive,inactive,inactive,,
O=C(NS(=O)(=O)/C=C/c1ccccc1)c1ccc(F)cc1Cl,inactive,,8.5 µM (active),inactive,inactive,,,
Cc1ccc(C)c(O)c1,inactive,,,inactive,inactive,inactive,,
CC[C@H]1OC(=O)[C@H](C)[C@@H](O[C@H]2C[C@@](C)(OC)[C@@H](O)[C@H](C)O2)[C@H](C)[C@@H](O[C@@H]2O[C@H](C)C[C@H](N(C)C)[C@H]2O)[C@](C)(O)C[C@@H](C)C(=O)[C@H](C)[C@@H](O)[C@]1(C)O,inactive,,,inactive,inactive,inactive,,
CCn1nc(Cc2ccccc2)cc1C1CCN(C[C@H]2C[C@H](N(C)[C@@H](C(=O)O)C(C)C)C[C@@H]2c2cccc(F)c2)CC1,inactive,,,inactive,inactive,inactive,,
CC(C)CC(C)(O)C#CC(C)(O)CC(C)C (stereo unspecified),inactive,,,inactive,inactive,inactive,,
O=C(O)CC(O)C(=O)O (stereo unspecified),inactive,,,inactive,inactive,inactive,,

# From PubChem BioAssay (EPA / NIEHS)
